# CRE-bla Fsk = Cell signaling CRE-BLA (Fsk stim) | 71,000 compounds, 2.5% hits | CHO CRE-bla reporter (cAMP response element driving beta-lactamase), forskolin EC10, beta-lactamase ratio | AID 662, 2007 | Potency, µM (highest dose often 38.2 µM), without a hit: at the highest dose activity change, negative = inhibition, hits mostly activators; active means well fitted activation curve with a large enough effect in the signal ratio, with a control signal flat, not every such curve was filed as active; inconclusive means small, poorly fitted or top-dose-only effect, or effect the other way, or a change in a side signal; the % refers to the signal ratio; further: % of control where 0% means no effect
#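 CHO CRE-bla cells, overnight plating in Opti-MEM with 0.5% dialyzed FBS; cpd titration + EC10 NKH 477, 3 h 37 °C; CCF4 2 h RT; ex 405/em 460 vs 530 ratio → %Activity, AC50.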
# IkB signaling = IkB Signaling | ABC-DLBCL IkBa-CBG/CBR dual luciferase ratio, 4 h; response scale: scaled: untreated 0%, proteasome inhibitor 100% | Potency, µM (titrated, usually from 57.1 µM), inactives show at the top dose IkBa stabilization activation | 110,000 compounds, 0.04% hits; active means well fitted curve in the direction sought with a large enough effect in the signal ratio, not every such curve was filed as active; inconclusive means small, poorly fitted or top-dose-only effect, or a change in a side signal; the % refers to the signal ratio;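 further: the direction sought is a rising ratio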
#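 Luminescence ratio of IκBα-fused green versus native red beetle luciferase in OCI-Ly3 cells, 4 h post-doxycycline with compound; red signal alone, scaled from basal (0%) to zero light (-100%), flagged nonspecific or cytotoxic effects.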
# TSHR agonist = qHTS Assay for Agonists of the Thyroid Stimulating Hormone Receptor; Thyrotropin receptor (Homo sapiens), P16473; HEK293-CNG-TSHR cells (CNG channel as cAMP sensor), membrane potential dye, cAMP; Potency, µM (highest dose often 57.1 µM), for inactives: at the highest dose activation, actives largely listed as activators; 73,000 compounds, 0.48% hits; AID 926, 2007; active means well fitted activation curve with a large enough effect in the main read-out, with a control signal flat, not every such curve was filed as active; inconclusive means small, poorly fitted or top-dose-only effect, or a change in a side signal; inactive means no such curve, though single readings can be large or run the other way; % of control where 0% means no effect;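 further: the control signal comes from parental cells without the receptor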
# Target sequence (P16473 whole entry, looked up): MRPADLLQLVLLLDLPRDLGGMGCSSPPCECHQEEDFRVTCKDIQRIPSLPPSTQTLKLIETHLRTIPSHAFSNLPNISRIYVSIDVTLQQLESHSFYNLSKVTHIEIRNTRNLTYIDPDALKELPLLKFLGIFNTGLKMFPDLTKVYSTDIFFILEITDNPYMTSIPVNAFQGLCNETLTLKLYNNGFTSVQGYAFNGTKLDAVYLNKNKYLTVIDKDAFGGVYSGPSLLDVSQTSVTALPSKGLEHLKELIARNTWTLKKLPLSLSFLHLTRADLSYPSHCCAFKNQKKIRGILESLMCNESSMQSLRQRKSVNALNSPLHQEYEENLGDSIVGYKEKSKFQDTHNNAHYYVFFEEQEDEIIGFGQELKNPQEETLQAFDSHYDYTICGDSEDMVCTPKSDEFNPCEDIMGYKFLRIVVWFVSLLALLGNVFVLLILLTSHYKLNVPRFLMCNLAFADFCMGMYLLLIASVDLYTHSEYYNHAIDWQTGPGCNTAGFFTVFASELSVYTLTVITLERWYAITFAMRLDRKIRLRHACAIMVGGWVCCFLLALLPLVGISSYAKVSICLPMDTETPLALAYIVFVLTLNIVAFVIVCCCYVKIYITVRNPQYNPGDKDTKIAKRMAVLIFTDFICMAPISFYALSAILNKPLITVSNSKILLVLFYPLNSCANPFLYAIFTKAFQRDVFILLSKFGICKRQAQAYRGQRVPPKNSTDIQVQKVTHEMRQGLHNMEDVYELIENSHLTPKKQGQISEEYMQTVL
#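 HEK 293 cells stably expressing TSHR and a modified CNG channel, with CNG-only parental cells as counterscreen, were preloaded 60 min at room temperature with membrane potential dye containing 100 uM RO 20-1724. Compound exposure was 30 min, and depolarization was read as fluorescence at 590 nm.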
# HEK293 cAMP ctrl = qHTS Assay for Agonists of the Thyroid Stimulating Hormone Receptor: Activators of Intracellular cAMP Concentrations in Parental HEK 293; Potency, µM (highest dose often 57.1 µM), inactives show top-dose activation, hits mostly activators; AID 938, 2007; parental HEK293 CNG cAMP sensor, membrane potential fluorescence; 73,000 compounds, 2.5% hits; further: % of control where 0% means no effect; nearly all actives have a fitted effect of over 55% in size
#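 Parental HEK 293 cells stably expressing a modified CNG channel (no TSHR) report cAMP rise as membrane depolarization. Membrane potential dye with 100 uM RO 20-1724 was loaded for 60 min at room temperature, then compound added for 30 min; fluorescence read at 590 nm.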
# ERK AVP block = qHTS Assay for Inhibitors of the ERK Signaling Pathway using a Homogeneous Screening Assay; HEK293-V1b, vasopressin-stimulated pERK AlphaScreen; Potency, µM (highest dose often 57.5 µM), for the others: at the top dose activity, negative = inhibition, usual class: inhibitors; 72,000 compounds, 0.99% hits; further: on the % scale 0 is the no-effect control and ±100 the full control effect; nearly all actives have a fitted effect of over 55% in size
#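 HEK293 cells stably expressing V1b receptor, preincubated 30 min at 37 °C with compound, then stimulated 5 min with 25 nM vasopressin. Phospho-ERK by AlphaScreen SureFire after 5 h RT; normalized to DMSO and vasopressin; AC50 by Hill fit.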
# An asterisk follows results filed as active; ? = inconclusive; / = not tested or not shown; ! = repeats disagree; [ ] = another dose, or the depositor's remark. Hits are enriched below; roughly 3.6% of the tested compounds scored in any of these assays. Unless noted, the call rests on the fitted dose curve; in most records, active means well fitted curve in the direction sought with a large enough effect; inconclusive means small, poorly fitted or top-dose-only effect, or another doubt; inactive means no such curve, though single readings can be large; an effect the other way counts as inactive or inconclusive. Potency means the concentration at half of the fitted maximal effect.
SMILES,CRE-bla Fsk,IkB signaling,TSHR agonist,HEK293 cAMP ctrl,ERK AVP block
COc1ccc(CNC(=O)CSc2ncc3c(n2)-c2cc(Cl)ccc2N(Cc2ccccc2)S3(=O)=O)cc1OC,/,3%,/,/,/
COc1cccc(Nc2cc(C)nc3nc(C)nn23)c1,13µM*,3%,1%,7%,-15%
CCc1ccc2c(-c3cccc(Cl)c3)nc(=O)n(CC)c2n1,0.79µM*,0%,?,?,-28%
COc1ccc(-c2nc3c(c(SCc4cc(C)ccc4C)n2)Cc2c(CO)cnc(C)c2O3)cc1,/,0%,/,/,/
COc1ccc(-c2nc3cnc(OC)nc3n(-c3ccc(OC)cc3)c2=O)cc1,?,3%[11.4 µM],5%,12%,3%
CCOC(=O)c1ccc(Oc2nc(NC)nc(SC)n2)cc1,9%,0%,3%,2%,-4%
COc1ccc(OC)c2c(C)cc(N3CCN(C(=O)c4ccc(F)cc4)CC3)nc12,5%,5%,-13%,-17%,32µM*
NC(=O)C1CCC(NC(=O)OCc2ccccc2)CC1 (stereo unspecified),-23%,0%,/,20%,0%
COC(=O)NC(/C(C(=O)OC)=C(\C)NCc1ccccc1)c1cccs1 (stereo unspecified),/,/,?,?,32%[11.5 µM]
COc1ccc2oc(-c3ccc(NC(=O)c4ccc(Cl)cc4Cl)cc3)nc2c1,/,2%,/,/,/
O=C(NCc1ccccc1)c1ccc(-c2ccccc2F)o1,-3%,?,32%,14%,16µM*
Cn1c2ccccc2c2nnc(SCN3C(=O)c4ccccc4C3=O)nc21,?,?,11%,10%,-22%
COc1ccc(Nc2cc(C)nc3ncnn23)c(OC)c1,14%,4%,3%,-1%,-19%
Cc1csc(Sc2nc3c(c(=O)[nH]c(=O)n3C)n2Cc2ccccc2Cl)n1,10%,-2%,-1%,3%,-25%
CCCCCC[C@@H]([C@H](C)O)n1cnc2c(N)ncnc21,6%,2%,?,32µM*,-3%
CCc1c2c(nc3cccc(OC)c13)OC(CC)C2 (stereo unspecified),-6%,/,?,16µM*,-7%
CC(C)n1c(C(=O)OCC(=O)NCc2ccc3c(c2)OCO3)cc2sccc21,18%,?,?,7.9µM*,-29%
CCOCCCN1C(=O)c2ccccc2CC1(C)C(=O)NC1CCCCC1 (stereo unspecified),/,-1%,/,/,/
C(=N\n1cnnc1)/c1cn(Cc2ccccc2)c2ccccc12,?,1%,11%,13%,-10%
CCn1c(=O)c2c(n3cnnc13)-c1ccccc1CC21CCCCC1,3.2µM*,0%,13%,0%,?
O=S(=O)(O)c1cc(N=[N+]([O-])c2cc(S(=O)(=O)O)c3ccccc3c2)cc2ccccc12,4%[7.6 µM],6%[11.4 µM],-1%[11.4 µM],0%[11.4 µM],-7%[11.5 µM]
C(=Nc1ccc2c(c1)Cc1ccccc1-2)c1ccccn1,3%[7.6 µM],5%[11.4 µM],-6%[11.4 µM],2%[11.4 µM],-14%[11.5 µM]
Oc1ccc(Br)cc1-c1nc2cnccn2c1NC1CCCC1,?,?,/,-2%,32µM*
CC(C)c1cc(C(N)=O)c(NC(=O)C2CCC2)s1,?,-6%,-3%,-7%,?
CCN1CCN(c2oc(COc3ccc(-c4ccccc4)cc3)nc2C#N)CC1,5µM*,?,?,?,-5%
SMILES,CRE-bla Fsk,IkB signaling,TSHR agonist,HEK293 cAMP ctrl,ERK AVP block
COc1ccc(CCn2c(C)cc(C(=O)CSc3nnnn3C)c2C)cc1,0%,0%,?,?,2%
Cc1csc(NC(=O)CSc2nc(C(C)C)nc3c2c(=O)n(C)c(=O)n3C)n1,2.5µM*,?,13%,5%,/
CCOC(=O)c1ccc(NC(=O)CCc2nc(-c3cccc(C)c3)no2)cc1,8%,2%,-7%[11.4 µM],30%,25µM*
O=c1[nH]c(CSc2nnc(-c3ccco3)n2-c2ccccc2)nc2sc3c(c12)CCC3,10µM*,0%,/,18%,-12%
Cc1cc(-n2c(SCC(=O)NCc3cccs3)nc3n[nH]c(C)c3c2=N)ccc1Cl,?,0%,23%,25%,-8%
CN(C)c1ncc2nc(-c3ccc(Cl)cc3)c(=O)n(CCC#N)c2n1,?,1%[11.4 µM],-1%,-27%,11%
CCOC(=O)N/N=C1/C[C@@H](O)[C@@H](O)[C@@H]2[C@@H]3C(=O)N(c4cccc(Oc5ccccc5)c4)C(=O)[C@H]3CC[C@@H]12,/,/,5%[11.4 µM],-6%[11.4 µM],7%[11.5 µM]
COC(=O)c1cc(OC)c(OC)cc1NC(=O)c1ccoc1C,6%,0%,1%,5%,-9%
CCCN1Cc2cccc(C(=O)Nc3ccc4c(c3)OCO4)c2C1=O,?,-2%,?,?,17%
CCCCn1c(=N)n(CC(O)COc2ccccc2)c2ccccc21 (stereo unspecified),-7%,0%,?,1.3µM*,-9%
COc1ccc(Oc2ncc3nc(-c4cccc(C#N)c4)c(=O)n(Cc4cccc(OC)c4)c3n2)cc1,10%,2%[11.4 µM],?,25µM*,-7%
COc1cc(NC(=O)c2cc3sccc3n2C)cc(OC)c1,15%,?,?,?,-11%
Nc1nc2c(ncn2[C@@H]2O[C@H](CO)[C@@H](O)[C@H]2O)c(=O)[nH]1,/,/,/,/,-18%
CC(=O)N1c2ccccc2C(C)(c2ccc(C)cc2)CC1(C)C (stereo unspecified),/,8%,/,/,/
CCOc1ccc(-c2nc(CSCC(=O)N3CCN(c4cccc(OC)c4)CC3)c(C)o2)cc1,?,?,7%,-5%,13µM*
Cc1cc(N2CCN(C(=O)c3ccco3)CC2)n2nc(C)c(-c3ccccc3)c2n1,7.9µM*,1%,0%[11.4 µM],-3%,-1%
Fc1cccc(Cl)c1CSc1nnc(COc2cccc3cccnc23)o1,18%,8%,?,25µM*,?
CC(=O)OCC1OC(C#Cc2ccc(C(C)(C)C)cc2)C=CC1OC(C)=O (stereo unspecified),/,/,1%[11.4 µM],6%[11.4 µM],0%[11.5 µM]
Oc1ccc(C(c2nnnn2C2CCCC2)N2CCc3ccccc3C2)cc1 (stereo unspecified),?,?,?,?,19%
